Results from PubChem BioAssay (NCATS).
Inconclusive results are not listed. Unmarked numbers belong to inactive results. Active and inactive are the calls of the source. Calls follow the shape of the dose curve; as a rule, active = well fitted cell-killing curve with a large enough effect; inconclusive = small, poorly fitted or top-dose-only effect, or effect the other way; inactive = no such curve, though single readings can be large or run the other way.

Legend:
[1] = Quantitative High-Throughput drug screen in 47 multiple myeloma cell lines against the NCATS MIPE library collection: MM1R_ATCC cell viability assay (AID 1918981); also: nearly all actives have a fitted effect of over 35% in size
In short: (§1)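 qHTS format: cells plated (500/well), pin-dosed with MIPE 4.0 compounds, kept 48 h at 37 °C. Readout was CellTiter-Glo luminescence, median RLU.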

[2] = Quantitative High-Throughput drug screen in 47 multiple myeloma cell lines against the NCATS MIPE library collection: LP1_DSMZ cell viability assay (AID 1918982); also: nearly all actives have a fitted effect of over 35% in size
In short: as §1

[3] = Quantitative High-Throughput drug screen in 47 multiple myeloma cell lines against the NCATS MIPE library collection: L363_DSMZ cell viability assay (AID 1918984); also: nearly all actives have a fitted effect of over 40% in size
In short: as §1

[4] = Quantitative High-Throughput drug screen in 47 multiple myeloma cell lines against the NCATS MIPE library collection: OPM1_PLB cell viability assay (AID 1918989); also: nearly all actives have a fitted effect of over 40% in size
In short: as §1

[5] = Quantitative High-Throughput drug screen in 47 multiple myeloma cell lines against the NCATS MIPE library collection: SKMM1_PLB cell viability assay (AID 1919863); settings: SKMM1 myeloma viability, CellTiter-Glo ATP, 48 h; viability: hits give low values; also: nearly all actives have a fitted effect of over 35% in size
In short: as §1

[6] = Quantitative High-Throughput drug screen in 47 multiple myeloma cell lines against the NCATS MIPE library collection: XG6_PLB cell viability assay (AID 1919865); also: nearly all actives have a fitted effect of over 40% in size
In short: as §1

[7] = Quantitative High-Throughput drug screen in 47 multiple myeloma cell lines against the NCATS MIPE library collection: XG1_PLB cell viability assay (AID 1919866); also: nearly all actives have a fitted effect of over 35% in size
In short: as §1

[8] = Quantitative High-Throughput drug screen in 47 multiple myeloma cell lines against the NCATS MIPE library collection: VP6_DJ cell viability assay (AID 1919867); also: nearly all actives have a fitted effect of over 40% in size
In short: as §1

[9] = Quantitative High-Throughput drug screen in 47 multiple myeloma cell lines against the NCATS MIPE library collection: UTMC2_PLB cell viability assay (AID 1919868); settings: CellTiter-Glo ATP luminescence, 48 h; viability (% of DMSO control): at 45.8 µM (top of the series); also: nearly all actives have a fitted effect of over 55% in size
In short: as §1

[10] = Quantitative High-Throughput drug screen in 47 multiple myeloma cell lines against the NCATS MIPE library collection: PE2_PLB cell viability assay (AID 1919869); also: nearly all actives have a fitted effect of over 35% in size
In short: as §1

[11] = Quantitative High-Throughput drug screen in 47 multiple myeloma cell lines against the NCATS MIPE library collection: OPM2_DSMZ cell viability assay (AID 1919872); also: nearly all actives have a fitted effect of over 30% in size
In short: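 We plated 500 myeloma cells per well, pinned in MIPE 4.0 compounds, and incubated for 48 hours at 37C. ATP was then quantified with CellTiter-Glo, with DMSO and media-only wells defining 100% and 0%.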

[12] = Quantitative High-Throughput drug screen in 47 multiple myeloma cell lines against the NCATS MIPE library collection: KMS34_JCRB cell viability assay (AID 1918985); also: nearly all actives have a fitted effect of over 40% in size
In short: as §1

[13] = Quantitative High-Throughput drug screen in 47 multiple myeloma cell lines against the NCATS MIPE library collection: U266_ATCC cell viability assay (AID 1919864); also: nearly all actives have a fitted effect of over 35% in size
In short: as §1

[14] = Quantitative High-Throughput drug screen in 47 multiple myeloma cell lines against the NCATS MIPE library collection: RPMI8226_ATCC cell viability assay (AID 1919871); also: nearly all actives have a fitted effect of over 30% in size
In short: as §1

[15] = Quantitative High-Throughput drug screen in 47 multiple myeloma cell lines against the NCATS MIPE library collection: KMS28PE_JCRB cell viability assay (AID 1918983); also: nearly all actives have a fitted effect of over 35% in size
In short: as §1

[16] = Quantitative High-Throughput drug screen in 47 multiple myeloma cell lines against the NCATS MIPE library collection: OCIMY5_PLB cell viability assay (AID 1918988); also: nearly all actives have a fitted effect of over 65% in size
In short: as §1

[17] = Quantitative High-Throughput drug screen in 47 multiple myeloma cell lines against the NCATS MIPE library collection: PCM6_Riken cell viability assay (AID 1919870); also: nearly all actives have a fitted effect of over 30% in size
In short: as §1

[18] = Quantitative High-Throughput drug screen in 47 multiple myeloma cell lines against the NCATS MIPE library collection: OCIMY7_PLB cell viability assay (AID 1918987); settings: OCI-MY7 myeloma viability, CellTiter-Glo ATP, 48 h; viability (% of DMSO): at 45.8 µM (top of the series); also: nearly all actives have a fitted effect of over 65% in size
In short: as §1
Potency is read from the fitted curve at half-maximal effect.

| Structure (SMILES) | Potency [1] | Potency [2] | Potency [3] | Potency [4] | viability [5] [%] | Potency [6] | Potency [7] | Potency [8] | Potency [9] | Potency [10] | Potency [11] | Potency [12] | Potency [13] | Potency [14] | Potency [5] | Potency [15] | Potency [16] | Potency [17] | Potency [18] |
| --- | --- | --- | --- | --- | --- | --- | --- | --- | --- | --- | --- | --- | --- | --- | --- | --- | --- | --- | --- |
| OCCN1C[C@H](O)[C@@H](O)[C@H](O)[C@@H]1CO | inactive | inactive | inactive | inactive | 126 | inactive | inactive | inactive | inactive | inactive | inactive | – | – | – | – | – | – | – | – |
| CCCCCCCN(CC)CCCC(O)c1ccc(NS(C)(=O)=O)cc1 (stereo unspecified) | inactive | – | – | – | – | – | 18.7 µM (active) | – | – | – | – | inactive | inactive | inactive | – | – | – | – | – |
| CC(Cc1ccc(O)c(O)c1)(NN)C(=O)O (stereo unspecified) | – | – | inactive | – | – | – | inactive | – | inactive | inactive | – | – | – | – | 16.6 µM (active) | – | – | – | – |
| CON=C(C(=O)N[C@@H]1C(=O)N2C(C(=O)O)=C(Cn3ccc(=N)n3CCO)CS[C@H]12)c1csc(N)n1 | – | inactive | inactive | – | 112 | inactive | – | – | – | inactive | inactive | inactive | – | inactive | – | inactive | inactive | inactive | – |
| CCc1nc(-c2cccc(C)c2)c(-c2ccnc(NC(=O)c3ccccc3)c2)s1 | – | – | inactive | 13.2 µM (active) | – | 20.9 µM (active) | – | – | 23.5 µM (active) | 13.2 µM (active) | 18.7 µM (active) | – | – | – | – | 20.9 µM (active) | 16.6 µM (active) | – | – |
| C[C@]12CC[C@@H]3c4ccc(O)cc4CC[C@H]3[C@H]1CC[C@H]2O | 14.8 µM (active) | – | – | 16.6 µM (active) | – | 5.9 µM (active) | – | – | – | 16.6 µM (active) | 18.7 µM (active) | – | 6.62 µM (active) | 18.7 µM (active) | – | 29.6 µM (active) | – | – | 5.9 µM (active) |
| COc1ccc(C[C@@H](C)[C@@H](C)Cc2ccc(OC)c(OC)c2)cc1OC | 1.05 µM (active) | – | 0.166 µM (active) | 0.264 µM (active) | – | – | 0.187 µM (active) | – | 0.209 µM (active) | 0.332 µM (active) | 0.469 µM (active) | – | 0.935 µM (active) | 1.18 µM (active) | 0.372 µM (active) | 0.332 µM (active) | 0.469 µM (active) | 0.332 µM (active) | – |
| O=C(O)[C@H](CC(=O)N1C[C@@H]2CCCC[C@H]2C1)Cc1ccccc1 | – | – | – | inactive | – | – | – | – | inactive | inactive | inactive | – | inactive | – | – | – | – | inactive | – |
| Cn1cc(-c2cnn3c(N)c(Br)c([C@H]4CCCNC4)nc23)cn1 | 0.209 µM (active) | – | 0.059 µM (active) | 0.833 µM (active) | – | 0.264 µM (active) | 0.526 µM (active) | – | 0.662 µM (active) | 1.05 µM (active) | 14.8 µM (active) | 0.935 µM (active) | 7.43 µM (active) | 7.43 µM (active) | – | 13.2 µM (active) | 0.332 µM (active) | 0.662 µM (active) | 1.18 µM (active) |
| Cc1noc(-c2ccc(CSCCC(=O)O)cc2)c1NC(=O)OC(C)c1ccccc1Cl (stereo unspecified) | inactive | – | – | inactive | – | inactive | inactive | inactive | inactive | inactive | inactive | inactive | inactive | inactive | – | – | – | inactive | – |
| Cc1cncc2cccc(S(=O)(=O)N3CCCN(C(=O)CN)C[C@@H]3C)c12 | inactive | – | inactive | inactive | – | 14.8 µM (active) | 20.9 µM (active) | inactive | 5.9 µM (active) | – | – | – | – | inactive | – | 18.7 µM (active) | 1.48 µM (active) | 20.9 µM (active) | 11.8 µM (active) |
| FC(F)(F)c1ccc(Nc2nc3ccc(Oc4ccnc(-c5ncc(C(F)(F)F)[nH]5)c4)cc3[nH]2)cc1 | – | – | 18.7 µM (active) | 20.9 µM (active) | – | 16.6 µM (active) | 14.8 µM (active) | – | – | 26.4 µM (active) | – | – | 13.2 µM (active) | 26.4 µM (active) | – | – | 16.6 µM (active) | 18.7 µM (active) | – |
| Cc1coc2c1C(=O)C(=O)c1c-2ccc2c(C)cccc12 | 20.9 µM (active) | – | – | 2.96 µM (active) | – | – | – | 11.8 µM (active) | – | – | – | – | 20.9 µM (active) | – | 14.8 µM (active) | 8.33 µM (active) | 14.8 µM (active) | 3.72 µM (active) | 5.9 µM (active) |
| N#Cc1c(NC(=O)c2cccc3ccccc23)sc2c1CCCC2 | 0.743 µM (active) | – | 0.296 µM (active) | 0.469 µM (active) | – | 0.148 µM (active) | 0.0833 µM (active) | – | – | 0.526 µM (active) | 0.743 µM (active) | 0.296 µM (active) | – | 2.64 µM (active) | 0.526 µM (active) | 0.469 µM (active) | 0.187 µM (active) | 0.296 µM (active) | 0.187 µM (active) |
| Cc1onc(-c2ccccc2)c1C(=O)N[C@@H]1C(=O)N2[C@@H](C(=O)O)C(C)(C)S[C@@H]12 | – | – | – | inactive | 123 | inactive | – | – | – | – | inactive | – | inactive | inactive | – | – | – | inactive | inactive |
| Oc1ccc([C@@H]2Oc3ccc(O)cc3[C@@H]3CCC[C@@H]32)cc1 | – | – | inactive | 16.6 µM (active) | – | – | – | – | – | – | – | 23.5 µM (active) | – | – | 10.5 µM (active) | 23.5 µM (active) | 14.8 µM (active) | – | 1.18 µM (active) |
| O=C(O)C(=O)Nc1cccc(C2=NN=N[N]2)c1 | – | inactive | – | inactive | 129 | inactive | – | – | – | inactive | inactive | inactive | – | inactive | – | inactive | inactive | inactive | – |
| Cc1cnc(Nc2ccc(CN3CCOCC3)cc2)nc1Nc1cccc(S(=O)(=O)NC(C)(C)C)c1 | 4.69 µM (active) | 5.9 µM (active) | – | 0.935 µM (active) | – | 1.18 µM (active) | 0.935 µM (active) | 1.32 µM (active) | 0.743 µM (active) | 1.66 µM (active) | 4.69 µM (active) | – | 7.43 µM (active) | 4.18 µM (active) | 5.26 µM (active) | 9.35 µM (active) | 1.87 µM (active) | 5.26 µM (active) | 0.526 µM (active) |
| N#CC(=C(N)Sc1ccc(N)cc1)c1ccccc1C(F)(F)F | 14.8 µM (active) | 16.6 µM (active) | – | – | – | – | – | – | – | 2.96 µM (active) | inactive | inactive | – | 13.2 µM (active) | 7.43 µM (active) | 6.62 µM (active) | 16.6 µM (active) | inactive | 0.148 µM (active) |
| COC1=C(OC)C(=O)C(CC=C(C)CCC=C(C)CCC=C(C)CCC=C(C)CCC=C(C)CCC=C(C)CCC=C(C)CCC=C(C)CCC=C(C)CCC=C(C)C)=C(C)C1=O | inactive | inactive | – | inactive | 99.4 | inactive | inactive | – | inactive | inactive | – | inactive | – | – | – | inactive | – | inactive | – |
| C[C@H]1C[C@H]2[C@@H]3CCC4=CC(=O)C=C[C@]4(C)[C@@H]3C(=O)C[C@]2(C)[C@@]1(O)C(=O)CO | – | – | – | inactive | – | – | inactive | – | – | inactive | inactive | – | – | inactive | – | inactive | inactive | inactive | – |
